PubChem BioAssay (NCATS)
Inconclusive results are not listed. Unmarked numbers belong to inactive results. Active and inactive are the calls of the source. The call rests on the fitted dose curve; in most records, active means well fitted inhibition curve with a large enough effect; inconclusive means small, poorly fitted or top-dose-only effect; inactive means flat fitted curve, though single readings scatter. Where a SMILES comes first, the peptide text is derived from it. The star is where a group is joined. βNA = c1ccc2cc(N*)ccc2c1; Cbz = O=C(OCc1ccccc1)*

Assay: Primary qHTS for inhibitors of nuclear receptor binding SET domain protein 2 (NSD2) in an isogenic RCH-ACV NSD2 p.E1099K mutant (9B) (AID 1645876); further: nearly all actives have a fitted effect of over 70% in size
Settings: RCH-ACV (leukaemia line) NSD2 E1099K (9B) viability, CellTiter-Glo, 72 h; series mostly up to 44.9 µM; activity change, negative = viability loss: at the top concentration
On the % scale 0 is the no-effect control and ±100 the full control effect.

| SMILES | activity change, negative = viability loss | outcome |
| --- | --- | --- |
| CC1(CO)CC(O)C2(C)CCC3(C)C(=CCC4C5(C=O)CCC(OC6OC(C(=O)O)C(O)C(O)C6OC6OC(C(=O)O)C(O)C(O)C6O)C(C)(C)C5CCC43C)C2C1 (stereo not drawn) | -5.71% [at 9.23 µM] |  |
| CC1=CC(=O)CC(C)(C)C1CO[C@@H]1O[C@H](CO)[C@@H](O)[C@H](O)[C@H]1O (stereo partly drawn) |  | inactive |
| CC(C)CC(NC(=O)OCc1ccccc1)C(=O)NC(CC(C)C)C(=O)NC(CCC(=O)O)C(=O)Nc1ccc2ccccc2c1 (stereo not drawn) (Cbz-Leu-Leu-Glu-βNA; configuration not given here) | -4.3% |  |
| O=C(Cc1ccc(Cl)cc1)Nc1cnccc1C(=O)O | -1.7% |  |
| C[C@H]1CC[C@H]2[C@@H](C=C[C@@](C)(O)[C@]2(C)C(=O)CCO)C1 | -13.1% |  |
| CC(C)=CCC/C(C)=C/CO[C@@H]1O[C@H](CO[C@@H]2O[C@@H](CO)[C@H](O)[C@H]2O)[C@@H](O)[C@H](O)[C@H]1O |  | inactive [at 17.3 µM] |
| COc1ccc(OC2OC(CO[C@@H]3O[C@@H](C)[C@H](O)[C@@H](O)[C@H]3O)C(O)C(O)C2O)cc1OC (stereo partly drawn) |  | inactive [at 17.3 µM] |
| C=C(C)[C@@]1(O)C[C@@]2(C)C(=CC1=O)CC[C@@H](O)[C@@H]2C | -9.62% |  |
| CC1=C2CC(O)(C(C)(C)O)C(O[C@@H]3O[C@H](CO)[C@@H](O)[C@H](O)[C@H]3O)CC(C)C2CC1=O (stereo partly drawn) | -15.6% [at 17.3 µM] |  |
| CC1=CC(=O)CC(C)(C)C1/C=C/C(C)OC1OC(COC2OCC(O)C(O)C2O)C(O)C(O)C1O (stereo not drawn) | -10% [at 17.3 µM] |  |
| COC(=O)C1=CO[C@@H](O[C@@H]2O[C@H](CO)[C@@H](O)[C@H](O)[C@H]2O)[C@@H]2[C@@H](CO)[C@@H](O)C(O)[C@H]12 (stereo partly drawn) | -1% [at 17.3 µM] |  |
| CC(=O)OCC1OC(O[C@H]2CC[C@]34C[C@]35CC(O)[C@]3(C)[C@@H]([C@H](C)CC/C=C(\C)C(=O)O)C(O)C[C@@]3(C)C5CC[C@H]4C2(C)C)C(O)C(O)C1OC1OCC(O)C(O)C1O (stereo partly drawn) | -5.86% [at 9.23 µM] |  |
| CC1=CC(=O)C2C(C)(C)CCC[C@]2(C)[C@H]1CC[C@H](C)CC(=O)O (stereo partly drawn) | 3.36% |  |
| COC(=O)C1=CO[C@@H](O[C@@H]2O[C@H](CO)[C@@H](O)[C@H](O)[C@H]2O)[C@H]2[C@@H]1C=C[C@]21C=C([C@H](C)OC(=O)/C=C/c2ccc(O[C@@H]3O[C@H](CO)[C@@H](O)[C@H](O)[C@H]3O)cc2)C(=O)O1 | 0.515% [at 17.3 µM] |  |
| CC(C)=C1C[C@@]2(C)C(=CC1=O)CC[C@@H](O)[C@@H]2C | 0.933% |  |
| O=C(OC[C@H]1O[C@H](O[C@]2(CO)O[C@H](CO)[C@@H](O)[C@@H]2O)[C@H](O)[C@@H](O)[C@@H]1O)c1ccc(O)cc1 | 4.08% [at 17.3 µM] |  |
| COc1cc(/C=C/C(=O)OCC2OC(OC3(CO)OC(CO)C(O)C3O)C(O)C(O)C2O)ccc1O (stereo not drawn) | 4.76% [at 17.3 µM] |  |
| C=C1[C@H]2CCC3[C@]4(C)CCC[C@@](C)(C(=O)O)C4CC[C@]3(C2)[C@H]1OC(C)=O (stereo partly drawn) |  | inactive |
| CC1=CC(=O)CC(C)(C)C1CCC(C)O[C@@H]1O[C@H](CO)[C@@H](O)[C@H](O)[C@H]1O (stereo partly drawn) | 4.3% |  |

| SMILES | activity change, negative = viability loss | outcome |
| --- | --- | --- |
| COc1cc(CO)ccc1O[C@@H]1O[C@H](CO)[C@@H](O)[C@H](O)[C@H]1O | -9.04% |  |
| C[C@]1(OC(=O)/C=C\c2ccc(O)cc2)C[C@@H](O)[C@]2(O)C=CO[C@@H](O[C@@H]3O[C@H](CO)[C@@H](O)[C@H](O)[C@H]3O)C12 (stereo partly drawn) | -8.02% [at 17.3 µM] |  |
| C/C=C(\C)C(=O)OC[C@H]1O[C@H](O[C@H]2O[C@H](CO)[C@@H](O)[C@H](O)[C@H]2O[C@@H]2O[C@H](CO)[C@@H](O)[C@H](O)[C@H]2O)[C@H](O[C@@H]2O[C@H](CO)[C@@H](O)[C@H](O)[C@H]2O)[C@@H](O)[C@@H]1O |  | inactive [at 17.3 µM] |
| Fc1cccc(CN(C2=NCCN2)c2c(Cl)cccc2Cl)c1 | -15.4% |  |
| C=C1CC[C@H]2[C@@](C)(CCC(OC3OC(CO)C(O)C(O)C3O)[C@@]2(C)CO)C1C(=O)CC1=CCOC1=O (stereo partly drawn) | -3.53% [at 17.3 µM] |  |
| C/C=C/C=C/C=C/C(=O)OC1C=C2C(O)OC(=O)[C@]2(O)[C@@]2(C)CCCC(C)(C)[C@H]12 (stereo partly drawn) | 0.883% [at 17.3 µM] |  |
| C[C@@H]1C[C@@H](O)[C@@]23CO[C@]2(CO)CCC[C@@H]3[C@@]12C[C@@H](c1ccoc1)OC2=O |  | inactive |
| CC(C)C1C(OC(=O)/C=C/c2ccccc2)CC2(C)OC2CCC2(C)OC2C1O (stereo not drawn) | -18% |  |
| CC1(C)[C@H]2C[C@H](C/C=C\CCCC(=O)O)[C@@H](NC(=O)c3csc4ccc(O)cc34)[C@@H]1C2 | -24.9% |  |
| CCC/C=C1\OC(=O)C2=C1CCC(O)C2O (stereo not drawn) | -0.664% |  |
| C=C1C(O)C(OC(=O)c2ccccc2)C2C(C)(C(=O)O)CCCC2(C)C1CC/C(C)=C\CO (stereo not drawn) | -8.4% [at 17.3 µM] |  |
| CC1CCC2(NC1)OC1C(O)C3C4CCC5CC(O[C@@H]6O[C@H](CO)[C@@H](O)[C@H](O)[C@H]6O[C@@H]6O[C@@H](C)[C@H](O)[C@@H](O)[C@H]6O)CCC5(C)C4CCC3(C)C1C2C (stereo partly drawn) | -14.7% [at 17.3 µM] |  |
| CCC(C)/C=C(C)/C=C/C1=CC2=C(Cl)C(=O)C(C)(OC(C)=O)C(=O)C2=CN1C(CCC(=O)O)C(=O)O (stereo not drawn) | -2.1% [at 17.3 µM] |  |
| CC(=O)c1c(C)cccc1O[C@@H]1O[C@H](CO)[C@@H](O)[C@H](O)[C@H]1O | -2.14% |  |
| C=C[C@H]1[C@H](O[C@@H]2O[C@H](CO)[C@@H](O)[C@H](O)[C@H]2O)OC=C2C(=O)N3Cc4c([nH]c5ccccc5c4=O)[C@@H]3C[C@H]21 | 0.956% [at 17.3 µM] |  |
| C[C@@H]1O[C@@H](O[C@H]2[C@H](OC(=O)[C@]34CCC(C)(C)C[C@H]3C3=CCC5[C@@]6(C)C[C@@H](O)[C@@H](O)[C@@](C)(CO)C6[C@H](O)C[C@@]5(C)[C@]3(C)CC4)OC[C@H](O)[C@@H]2O)[C@H](O)[C@H](O)[C@H]1O[C@@H]1OC[C@@H](O)[C@H](O[C@H]2O[C@H](C)[C@@H](O)[C@H](O)[C@@H]2O)[C@H]1O (stereo partly drawn) | -2.76% [at 9.23 µM] |  |
| CC1(C)COC(=O)[C@@H]1O[C@@H]1O[C@H](CO)[C@@H](O)[C@H](O)[C@H]1O | -7.96% |  |
| Nc1nc2c(nc(Sc3ccc(Cl)cc3)n2[C@@H]2O[C@@H]3COP(=O)(O)O[C@H]3[C@H]2O)c(=O)[nH]1 | 3.01% |  |
| O=C(O)CC(CCc1ccccc1)OC1OC(CO)C(O)C(O)C1O (stereo not drawn) | 0.0962% |  |
